Screens from PubChem BioAssay.
FBPA Giardia inh: inhibitors of Giardia lamblia fructose-1,6-bisphosphate aldolase; A8B2U2; Potency, µM (titrated, usually from 59.6 µM), for the others: at the top dose activity, negative = inhibition, hits mostly inhibitors; AID 2451; purified Giardia FBPA; 0.71% of 290,000 active; also: potency is read from the fitted curve at half-maximal effect; % is scaled to controls: 0 for no effect and ±100 for the full control effect; nearly all actives have a fitted effect of over 55% in size
Target sequence (A8B2U2 whole entry, looked up): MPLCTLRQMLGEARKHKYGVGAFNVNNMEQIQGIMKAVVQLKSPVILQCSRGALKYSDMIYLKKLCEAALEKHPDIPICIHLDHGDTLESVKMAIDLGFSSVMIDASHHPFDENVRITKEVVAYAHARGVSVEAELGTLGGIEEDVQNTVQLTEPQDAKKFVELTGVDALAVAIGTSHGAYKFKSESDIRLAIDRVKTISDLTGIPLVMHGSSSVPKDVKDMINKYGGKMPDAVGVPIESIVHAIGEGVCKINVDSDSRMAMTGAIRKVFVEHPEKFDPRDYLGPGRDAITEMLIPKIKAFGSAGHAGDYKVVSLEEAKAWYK
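40 nM FBPA preincubated 10 min at RT with compound (up to 57.5 uM final), then substrate plus GAPDH/TPI/NAD/arsenate coupling and diaphorase/resazurin added. Fluorescence read after 20 min at RT, 525/598 nm.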
TbPYK inhibitor: blocks Trypanosoma brucei pyruvate kinase; 0.12% of 410,000 active; Potency, µM (doses to about 76.8 µM), inactives show at the highest dose activity, negative = inhibition, hits mostly inhibitors; TbPYK enzyme, Kinase-Glo Plus ATP luminescence, 45 min; AID 624173; also: potency is read from the fitted curve at half-maximal effect; % is scaled to controls: 0 for no effect and ±100 for the full control effect; nearly all actives have a fitted effect of over 50% in size
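Enzyme and substrate buffer are dispensed first and compound is pin-transferred. ADP at 130 uM final then starts the reaction, which runs 45 min at room temperature. Detection reagent is added for 10 min before luminescence is imaged.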
LmPK inhibitor: LmPK (Leishmania mexicana) enzyme inhibition. Potency, µM (highest dose often 57.5 µM), without a hit: at the top dose activity change, negative = inhibition, usual class: inhibitors. 0.37% of 290,000 active. purified LmPK, Kinase-Glo ATP luminescence, 1 h; also: potency is read from the fitted curve at half-maximal effect; % is scaled to controls: 0 for no effect and ±100 for the full control effect
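In 50 mM imidazole pH 7.2 with 7 mM MgCl2, LmPK (0.1 nM) turned over PEP (0.5 mM) and ADP (0.1 mM) for 1 h at room temperature. Luciferase read-out of ATP.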
RE007 growth inh: less growth of the S. pombe RE007 Vpr strain; Potency, µM (series often up to 92.2 µM), for inactives: at the top dose activity change, negative = less growth, most hits filed as inhibitors; 0.21% of 360,000 active; S. pombe RE007 Vpr strain, BacTiter-Glo ATP luminescence, 24 h; active = well fitted falling curve with a large enough effect; inconclusive = small, poorly fitted or top-dose-only effect; inactive = no such curve, though single readings can be large or run the other way; also: potency is read from the fitted curve at half-maximal effect; % is scaled to controls: 0 for no effect and ±100 for the full control effect; nearly all actives have a fitted effect of over 50% in size
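Fission yeast RE007 carrying one integrated HIV-1 vpr copy, seeded at OD 0.01 in PMG+AL medium with 23 nL pinned compound. Grown 24 h at 30 degrees; viability read by BacTiter-Glo luminescence after 5 min.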
Shiga toxin inh: inhibitors of Shiga toxin in Vero cells; AID 2315; 9.2% of 290,000 active; inhibition, % at 38.7 µM; Vero cells, Shiga toxin protein synthesis inhibition reporter; in the data active = inhibition mostly above about 28%, no sharp cut-off; inactive = mostly below about 43%; also: 0% is about no effect
CHX counter: affects cycloheximide protein synthesis inhibition readout, counter-screen | 12% of 300,000 active | AID 2314 | max response, % | cell reporter, cycloheximide protein synthesis inhibition counterscreen; in the data active = max response mostly above about 13%, no sharp cut-off; inactive = mostly below about 14%; also: read at 38.3 µM for the half of the compounds with a filed dose; 0% is about no effect
* marks the source's active call; other numbers are inactive results. Only a selection was taken, and hits are over-represented in it overall. Unless noted, calls follow the shape of the dose curve; as a rule, active = well fitted curve in the direction sought with a large enough effect; inconclusive = small, poorly fitted or top-dose-only effect, or another doubt; inactive = no such curve, though single readings can be large; an effect the other way counts as inactive or inconclusive.

`O=C(Nc1ccc2oc(-c3ccccc3)nc2c1)c1cccnc1` gave FBPA Giardia inh -0.4%, TbPYK inhibitor -11.1%, LmPK inhibitor 2.4%, RE007 growth inh -5.3%, Shiga toxin inh 54.0* and CHX counter 38.5*.
For CC[C@H](C)[C@H](N)C(=O)N[C@H]1CCC(=O)NCC(C(=O)N[C@@H](Cc2ccc(O)cc2)C(=O)N[C@@H](CCCNC(=N)N)C(=O)N[C@@H](CC(C)C)C(=O)N[C@@H](CCCNC(=N)N)C(=O)N[C@@H](Cc2ccc(O)cc2)C(N)=O)NC(=O)[C@@H]2CCCN2C(=O)[C@@H](NC(=O)[C@@H](N)[C@@H](C)CC)CCC(=O)NCC(C(=O)N[C@@H](Cc2ccc(O)cc2)C(=O)N[C@@H](CCCNC(=N)N)C(=O)N[C@@H](CC(C)C)C(=O)N[C@@H](CCCNC(=N)N)C(=O)N[C@@H](Cc2ccc(O)cc2)C(N)=O)NC(=O)[C@@H]2CCCN2C1=O (some centres not stated) the results were FBPA Giardia inh -1.7%, Shiga toxin inh 11.4 and CHX counter -9.6.
Screening CCc1ccccc1NC(=O)c1nnn(-c2ccc(F)cc2)c1C returned TbPYK inhibitor -2.4%.
For Cc1ccc2c(nc3s/c(=C\c4ccc(-c5ccccc5C(=O)O)o4)c(=O)n32)c1C the results were FBPA Giardia inh -6.5%, TbPYK inhibitor -9.0%, LmPK inhibitor 0.6%, Shiga toxin inh -0.2 and CHX counter 6.5.
Screening CCc1ccc(NC(=O)C(=O)N/N=C(\C)CC(=O)NCc2ccc(Cl)cc2)cc1 returned FBPA Giardia inh 0.8%, TbPYK inhibitor 1.6%, LmPK inhibitor -2.7%, RE007 growth inh -29.0%, Shiga toxin inh 4.1 and CHX counter 11.9.
O=C(C1CCC(Cn2c(=O)c3sccc3n(Cc3cccc(F)c3)c2=O)CC1)N1CCOCC1 (configuration not stated) was read as TbPYK inhibitor -4.9%.
For O=C1/C(=C/c2ccc([N+](=O)[O-])cc2)CCc2ccccc21 the results were FBPA Giardia inh -5.9%, LmPK inhibitor -19.2%, Shiga toxin inh 127.4* and CHX counter 71.3*.
O=C(NNC(=O)c1ccccc1O)c1ccc(Br)cc1 was read as FBPA Giardia inh -18.8%, TbPYK inhibitor -0.7%, LmPK inhibitor -4.5%, RE007 growth inh 9.4% and CHX counter 43.6*.
Screening O=C(COc1ccccc1F)Nc1ccc2c(c1)CCC2 returned TbPYK inhibitor 3.9% and RE007 growth inh -15.9%.
CC(C)n1[nH]c2ccccc2c1=O was read as TbPYK inhibitor -0.4% and RE007 growth inh 0.2%.
Screening Cn1ccsc1=NC(=O)c1ccc(S(C)(=O)=O)cc1 returned FBPA Giardia inh 9.5%, TbPYK inhibitor -2.9%, LmPK inhibitor -21.5%, RE007 growth inh -0.6%, Shiga toxin inh 36.7* and CHX counter 14.0.
Screening Cc1ccc(-n2ncc3c2CCCC3NC(=O)c2csnn2)cc1C (configuration not stated) returned FBPA Giardia inh -0.6%, TbPYK inhibitor 7.0%, LmPK inhibitor 2.6%, RE007 growth inh 13.8%, Shiga toxin inh 59.7* and CHX counter 19.4*.
Screening Cc1ccc2nc(NC(=O)CN(C)S(=O)(=O)c3ccc(Br)s3)sc2c1 returned FBPA Giardia inh -3.3%, TbPYK inhibitor 1.4%, LmPK inhibitor 0.3%, RE007 growth inh -8.4%, Shiga toxin inh 32.2 and CHX counter 26.1*.
For O=c1c2c3c(sc2ncn1/N=C/c1cccnc1)CCCC3 the results were FBPA Giardia inh 5.7%, TbPYK inhibitor 4.4%, LmPK inhibitor -0.5%, RE007 growth inh -22.7%, Shiga toxin inh 100.2* and CHX counter 25.8*.
For COc1ccc(CNc2ncccc2[N+](=O)[O-])cc1 the results were FBPA Giardia inh 12.5%, TbPYK inhibitor -5.3%, LmPK inhibitor -4.6%, RE007 growth inh -10.4%, Shiga toxin inh 52.0* and CHX counter 25.6*.
For Cc1ccc(-c2nn(-c3cccc(F)c3)cc2CNCc2cccnc2)o1 the results were FBPA Giardia inh 0.8%, TbPYK inhibitor 0.5%, LmPK inhibitor 1.1%, RE007 growth inh -17.4%, Shiga toxin inh 26.9 and CHX counter 10.1*.
CCOC(=O)N1CCN(CC(O)COc2ccc3c(c2)CCC3)CC1 (configuration not stated) was read as TbPYK inhibitor 3.5%, LmPK inhibitor -5.8%, RE007 growth inh 5.8%, Shiga toxin inh -8.8 and CHX counter -8.4.
